Most compounds without a hit are left out; they make up all but 3.9% or so of the library.
CF NFkB inh: blocks PAF-induced NF-kB reporter in cystic fibrosis cells. 360,000 tested, 0.86% active. inhibition, % at 5 µM. KKLEB NF-kB-GFP reporter, GFP fluorescence overnight;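 active means at least 50% inhibition at 5 µM, scaled per plate between neutral and stimulator controls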;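 further: PAF is a Pseudomonas aeruginosa culture filtrate used as stimulus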
HIF-2a block: inhibitors of HIF-2a; 360,000 tested, 0.72% active; inhibition, % at 18.8 µM; 786-0 RCC cells HIF-2a reporter, luciferase luminescence, overnight;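 active means inhibition of the luminescence signal of 40% or more relative to plate controls, in a single-dose primary screen at 18.75 µM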
KKLEB cytotox: CF airway cell cytotoxicity counter-screen; KKLEB CF airway cells viability, ATPlite luminescence, overnight; stronger effect = lower value; cells stimulated with P. aeruginosa culture filtrate; activity change (cytotoxicity), % at 5 µM; 360,000 tested, 0.36% active; AID 602141;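 active means corrected activity change at or below -50% at 5 µM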
TWEAK Fn14 block: inhibitors of TWEAK-Fn14 interaction signaling; TWEAK-stimulated Fn14 reporter cells, luciferase luminescence, 8 h; inhibition, % at 10 µM; 360,000 tested, 2% active; in the data active means inhibition above about 50%
Peg3 promoter: reduces Peg3 promoter-driven luciferase expression in HeLa | HeLa PEG-Prom luciferase reporter, luminescence, overnight | inhibition, % at 20 µM | 360,000 tested, 1.7% active | AID 588405;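 active means inhibition of at least 50% at 20 µM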
TROY NFkB inh: blocks TROY-dependent signaling in reporter cells | inhibition, % at 10 µM | 360,000 tested, 0.98% active | AID 1347056 | Q293 LMP1-TROYcd NF-kB luciferase reporter, 4 h;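 active means compounds whose plate-normalised and pattern-corrected inhibition of the luciferase reporter signal at the single screening dose is 50% or more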
Of the large screens only hits and unclear results are named; the others gave an inactive call; ! = repeats disagree.

COc1ccc(NC(=S)NC(NC(=O)CF)C(Cl)(Cl)Cl)c([N+](=O)[O-])c1 (stereo not drawn)	none
O=c1[nH]c(O)c(N=Nc2ccc3c(c2)OCCO3)c(=O)[nH]1	TWEAK Fn14 block 90.7, TROY NFkB inh 87.6
CCC(c1nnnn1-c1ccc(OC)cc1)N1CCC(n2c(=O)[nH]c3ccccc32)CC1 (stereo not drawn)	none
Cc1[nH]n(-c2ccccc2)c(=O)c1C(c1ccc([N+](=O)[O-])cc1)c1c(C)[nH]n(-c2ccccc2)c1=O	CF NFkB inh 54.6
COC(=O)C1=Nc2ccccc2/C1=C\c1c(O)n(-c2ccc(OC)cc2)c(=O)[nH]c1=O	TWEAK Fn14 block 65
Cc1ccc(NC(=O)CSc2nnc([C@@H](N)Cc3c[nH]c4ccccc34)o2)c(C)c1	none
COc1ccc(/C=C2\C(=O)NC(=S)N(C)C2=O)cc1C	none
CCCCOc1ccc(CCN)cc1Cl	none
S=C(NCCc1ccccc1)N1Cc2ccc(Br)cc2-n2nncc2C1	Peg3 promoter 51
COC(=O)C1=C(c2ccccc2)C[C@@H]2CC[C@H]1N2C(=O)NCCCOC(C)C	none
Oc1c(Cl)cccc1Cc1cc(Cl)cc(Cl)c1O	CF NFkB inh 61, TWEAK Fn14 block 65, TROY NFkB inh 66
COCC(C)OC(=O)c1c(N)n(Cc2ccco2)c2nc3ccccc3nc12 (stereo not drawn)	none
S=C(NCCc1ccccc1)N1Cc2cc(Br)ccc2-n2nncc2C1	none
C=CCN1C(=O)NC(=O)/C(=C\c2ccc(-c3ccccc3[N+](=O)[O-])o2)C1=O	none
O=C1OC(c2ccc(Cl)cc2)=N/C1=C\N1CC2CC(C1)c1cccc(=O)n1C2 (stereo not drawn)	none
CC(C)(O)/C=C/C(=O)[C@](C)(O)C1[C@H](O)C[C@@]2(C)C3CC=C4C(C[C@H](O)[C@@H](O)C4(C)C)[C@]3(C)C(=O)C[C@]12C (stereo partly drawn)	CF NFkB inh 71.2, KKLEB cytotox -75.0, Peg3 promoter 61.2, TROY NFkB inh 55.6
Cc1ccc(Cn2cc(C=O)c3ccccc32)cc1	Peg3 promoter 62.8
O=C1NC(=O)N(Cc2ccccc2)C(=O)C1Cc1ccccc1 (stereo not drawn)	none
CCOC(=O)c1c(C)[nH]c(C(=O)C(Cc2ccccc2)N(C)C)c1C (stereo not drawn)	none
Cc1ccccc1C(=O)N1Cc2cnnn2-c2ccccc2C1C#N (stereo not drawn)	none
Cc1ccc(CN2C(=O)NC(=O)C3(Cc4c(nc5ccccn5c4=O)N4CCCCCC43)C2=O)cc1 (stereo not drawn)	TROY NFkB inh 86.8
CC(=O)O[C@@H]1/C=C/[C@](C)(O)C[C@@H](C)C/C=C/[C@H]2[C@@H]3O[C@]3(C)[C@@H](C)[C@H]3[C@H](Cc4ccccc4)NC(=O)[C@@]312	CF NFkB inh 54.9, KKLEB cytotox -53.4
CCOC(=O)[C@]12Cc3cc(Cl)ccc3[C@H]1N(Cc1ccccc1)C(=O)c1cc(OC)ccc12	TWEAK Fn14 block 52.4 (no result: CF NFkB inh, KKLEB cytotox, Peg3 promoter)
CC1CCC(N2CCN(C(=O)COc3ccccc3)CC2)CC1 (stereo not drawn)	none
CN(C)CC1CCCCC1OC(=O)Cc1ccc(Cl)c([N+](=O)[O-])c1 (stereo not drawn)	none
COc1ccc(-n2nnnc2C(c2ccccc2OC(F)(F)F)N2CCC3(CC2)C(=O)NCN3c2ccccc2)cc1 (stereo not drawn)	Peg3 promoter 57
C=C(C)[C@@]12OC3(c4ccccc4)O[C@@H]1C1[C@@H]4O[C@]4(CO)[C@@H](O)[C@]4(O)C(=O)C(C)=C[C@H]4[C@@]1(O3)[C@H](C)[C@H]2OC(=O)/C=C/C=C/c1ccccc1 (stereo partly drawn)	CF NFkB inh 54.4, KKLEB cytotox -53.0, Peg3 promoter 99.8
CCCCCCOc1ccc(CN2CCN(C)CC2)cc1	TWEAK Fn14 block 61.1, TROY NFkB inh 65.0
Cc1cccc(N2C(=O)NC(=O)/C(=C\c3cccn3-c3ccc(Cl)cc3)C2=O)c1	TWEAK Fn14 block 61, Peg3 promoter 104
COc1ccc(-n2c(O)c(/C=C3\C=Nc4ccc(Br)cc43)c(=O)[nH]c2=O)c(OC)c1	HIF-2a block 44.6, TWEAK Fn14 block 55.2
CC1CCCCN1C(=O)c1ccc(N2CC3CC(C2)c2cccc(=O)n2C3)c([N+](=O)[O-])c1 (stereo not drawn)	none
CN1CCN(c2ccc([N+](=O)[O-])c3no[n+]([O-])c23)CC1	CF NFkB inh 59, HIF-2a block 61, KKLEB cytotox -56, TWEAK Fn14 block 104, Peg3 promoter 102
C[C@](N)(CCP(=O)(O)O)C(=O)O	none
Cc1cccc(C)c1-n1nnnc1C(CCc1ccccc1)N1CCC(n2c(=O)[nH]c3ccccc32)CC1 (stereo not drawn)	TWEAK Fn14 block 107, Peg3 promoter 98, TROY NFkB inh 81
CCn1c(O)c(C(=O)CC2NCCc3ccccc32)c(=O)n(CC)c1=S (stereo not drawn)	none
CC(C)(C)n1cc(C(=O)c2ccc3ccccc3c2O)cn1	TWEAK Fn14 block 88.2, TROY NFkB inh 82.9
O=c1oc2ccccc2c(O)c1[C@H]1c2ccc(O)cc2Oc2c1c(=O)oc1ccccc21	TROY NFkB inh 65.1
O=C1NC(=O)C(=Cc2ccc(-c3ccc(F)cc3O)o2)C(=O)N1	HIF-2a block 48
Cc1ccc2c(c1)NP(=S)(Oc1ccccc1)N2 (stereo not drawn)	none
CCOC(=O)[C@]12Cc3cc(OC)ccc3[C@H]1N(C1CCCCC1)C(=O)c1ccccc12	TWEAK Fn14 block 65.8 (no result: CF NFkB inh, KKLEB cytotox, Peg3 promoter)
Nc1cccc(SC2CC(=O)N(c3ccc(Cl)cc3C(=O)c3ccccc3)C2=O)c1 (stereo not drawn)	TWEAK Fn14 block 54.0
CCN(CC)C(=O)c1ccc(NC(=O)c2c(C)noc2C)cc1	none
C[C@]12CCC3C(CC[C@H]4C[C@H](N)CC[C@]34C)C1CC[C@H]2O (stereo partly drawn)	none
CC1(C)N=C(c2ccccc2)[C@@H]2C(c3ccc([N+](=O)[O-])cc3)N21 (stereo partly drawn)	TROY NFkB inh 53
CN(C)C(=O)CSc1nnc([C@@H](N)Cc2ccccc2)o1	none
CCCCCCC(=O)c1c(O)n(-c2ccccc2OC)c(=O)[nH]c1=O	none
